Laboratory results published in ChEMBL document CHEMBL3988442, “University of Dundee, Small-Polar-MMV Screening Library” (2021).
Hit rate of the full screen: of about 48,000 compounds, about 13,000 (27%) showed an effect of 50% or more. The list shows a part of the results.

tested on: Wolbachia pipientis; assay: Anti-Wolbachia Cell-Based Screen; assay type: functional; set-up: scale not given: in the data most compounds retested in dose-response had high values; conditions: 5 µM

SMILES | Percent Effect [%]
CN1CCN(C(C)(C)CNC(=O)C2CCCN2S(C)(=O)=O)CC1 (configuration not stated) | 10.51
Cn1nccc1C(=O)N1CCCC1c1ccc(C(=O)N2CCOCC2)s1 (configuration not stated) | -16.33
COc1ncccc1NC(=O)N(Cc1ccc(C)o1)C1CC1 | -9.414
O=C(O)c1cccnc1CN1CCCCC1CCc1ccccn1 (configuration not stated) | 108.5
O=C(CCc1ccsc1)N1CCC(Cc2ccc(CO)cc2)C1 (configuration not stated) | -8.756
COCC(=O)N[C@H](C(=O)NC(C)c1cc(C)ccc1C)C(C)C (some centres not stated) | -5.803
Cc1cnn(CCC(=O)N2CCC3(CCC(=O)N(CC4CC4)C3)CC2)c1 | 86.63
CN(CCc1ccccn1)C(=O)Nc1cc(C(F)(F)F)c[nH]c1=O | 14.36
CC(=O)NC1CCCN(C(=O)NCc2cccnc2)C1 (configuration not stated) | 121
CC(C)CN1CCN(S(=O)(=O)c2cn(C)cn2)[C@H]2CS(=O)(=O)C[C@H]21 | -0.9827
Cc1nc2c(c(=O)[nH]1)CCN(Cc1ccc3c(c1)CCCN3C)C2 | 94.44
Cn1nc2c(cc1=O)CN(Cc1nc(-c3cccs3)no1)CC2 | -4.413
Cc1ccsc1CCNC(=O)CCC1CCCCN1C (configuration not stated) | 3.946
N#Cc1ccc(CN2C[C@@H]3OCC(=O)N[C@@H]3C2)cc1 | -14.55
COC(=O)C(CNC(=O)Nc1nncs1)Cc1cccc(C)c1 (configuration not stated) | -9.936
Cc1ccc(-c2nnc([C@H]3CCN(C4CCC4)C3)o2)cc1 | 10.26
COc1ccc(-n2cnc(Cl)c2CO)cc1 | 99.78
CO[C@@H]1CN(c2ccccc2)S(=O)(=O)[C@@]12CCN(C(=O)N(C)C)C2 | 88.6
O=C(CC1CCCC1)N1CCN(c2ccc(-n3cncn3)nn2)CC1 | 17.68
Nc1nc2c(c(NCc3ccncc3)n1)CCCC2 | -16.82
CCc1cc(N[C@H]2CC[C@H](O)CC2)n2nc(C)c(C)c2n1 | -14.47
CN(C)c1ccc(NC(=O)N2CCc3sccc3C2)cn1 | -14.46
CCNC(=O)[C@@H]1C[C@@H](NC(=O)Cc2ccccn2)CN1CCCSC | -3.005
CN(Cc1ccco1)[C@@H]1CN(Cc2nccn2C)[C@@H]2CCCO[C@H]12.O=C(O)C(F)(F)F.O=C(O)C(F)(F)F.O=C(O)C(F)(F)F | -0.8776

SMILES | Percent Effect [%]
O=C(NC1(C(=O)O)CCCCC1)C1Cc2ccccc2O1 (configuration not stated) | 26.74
CCn1ccnc1CN1CCCN(C(=O)c2cccn2C)CC1 | 1.946
Cc1ccc(CN2CCCn3cnc(COCC4CC4)c3C2)o1.O=C(O)C(F)(F)F | 8.584
Fc1ccc(F)c(CN2CCC(c3cnccn3)CC2)c1 | 76.33
CN(Cc1cccc(F)c1)C(=O)CN1CCCCC1Cn1cncn1 (configuration not stated) | -4.656
CC(=O)N[C@@H]1CN(S(=O)(=O)c2ccc(Cl)cc2)C[C@H]1O | 155.9
CC(NC(=O)Cc1cccs1)c1nnc2n1CCC2 (configuration not stated) | 95.59
CC(=O)c1ccc(N2CCN(C(=O)NC(C)c3ccc(C)o3)CC2)cc1 (configuration not stated) | -3.361
CCc1cc(N[C@H](C(N)=O)[C@@H](C)CC)n2nccc2n1 | -8.924
CCc1ccc(S(=O)(=O)N2CCCC(c3ncc[nH]3)C2)s1 (configuration not stated) | -13.86
CN(CCc1ccccc1)C(=O)c1cc(CN2CCC(O)CC2)on1 | -17.23
O=C(CNC(=O)c1ccoc1)NC(c1ccc(F)cc1)C(F)(F)F (configuration not stated) | 0.03163
CS(=O)(=O)N1C[C@@H]2CC[C@H](C1)N(Cc1cscn1)C2=O | -6.714
O=C(N[C@@H]1CN(c2ncccn2)C[C@@H]2CCCO[C@@H]21)c1cnccn1.O=C(O)C(F)(F)F | -32.47
CC1COCCN1Cc1nc(-c2cccc(C(F)(F)F)c2)no1 (configuration not stated) | 102.5
O=S(=O)(CCNCc1ccc2c(c1)CCO2)N1CCOCC1 | 0.3646
Cc1csc(C2CCCCN2C(=O)CCn2cncn2)n1 (configuration not stated) | 8.818
Cn1nc(CN2CCCC2)c2c1CN(C(=O)Nc1cccc(F)c1)CC2.O=C(O)C(F)(F)F | -17.26
Cc1ccccc1CNC(=O)Cc1c(C)nc2cc(=O)[nH]n2c1C | 1.807
Cc1nn(C)c(Cl)c1C1CCCN1C(=O)c1ccc[nH]1 (configuration not stated) | 99.71
CCc1csc(C2CCCN(C(=O)c3ccccn3)C2)n1 (configuration not stated) | 106.7
Cc1nc(O)cc(CCNC(=O)CC[C@@H]2CCCN3CCCC[C@H]23)n1 | -10.54
O=C(NCCNc1ccc(C(F)(F)F)cn1)c1ccc(Cl)cc1F | 105.2
COc1ccccc1Oc1ncccc1CNC(=O)C(C)N1CCCC1 (configuration not stated) | -2.64

SMILES | Percent Effect [%]
CNC(=O)c1cccc(CN2CCC(N(C)Cc3nnc(C)o3)C2)c1 (configuration not stated) | 0.9226
CCc1ocnc1C(=O)N1CCOC(c2nc(C(C)C)n[nH]2)C1 (configuration not stated) | 114.1
O=C(CNc1cc(F)ccc1OC(F)F)NCC(F)(F)F | -13.2
Cc1ccc(-c2noc([C@@H]3C[C@H](NC(=O)CC(C)(C)C)CN3C)n2)cc1 | -9.06
Cc1cnn(CC2CCCN2C(=O)c2cccc(CC#N)c2)c1 (configuration not stated) | -7.7
COc1ccc(OCC(=O)NC(C)c2ccc(F)cc2)c(C(=O)O)c1 (configuration not stated) | -8.723
Cc1cccc2c1OCCCC2NCc1nccn1Cc1ccccc1 (configuration not stated) | -13.33
CCC(C)CS(=O)(=O)NC(=O)C1CCC1 (configuration not stated) | 4.874
O=c1cc(-c2ccncc2)nc(-c2ccc(CN3CC[C@@H](O)C3)cc2)[nH]1 | 1.525
COCCN1CCC(N(Cc2noc(C3CC3)n2)C(C)=O)C1 (configuration not stated) | 0.8027
CC(NC(=O)N1CCN(c2ccccc2)CC1)c1nncn1C (configuration not stated) | 1.482
Cc1c(CN2CCOCC2)c(O)n(CCO)c(=O)c1C#N | 129.2
Cc1nc(O)cc(CCNc2nccc(CCC(F)(F)F)n2)n1 | 19.69
Cc1noc(C)c1CN(C)C(=O)NC1CCN(c2ncccn2)CC1 | -8.201
COCCCC1(CO)CCCN(C(=O)c2cnc(C3CC3)nc2)C1 (configuration not stated) | -3.858
CCc1nnc2n1CCN(Cc1csc(-c3ccccc3)n1)C2 | -8.809
COCCN(Cc1ccc(C)o1)C(=O)Nc1ncc(C)s1 | 4.146
Cc1occc1C(=O)NCC1OCCc2cn(C)nc21.O=C(O)C(F)(F)F (configuration not stated) | 115.2
N#Cc1cc(F)ccc1Cn1cncn1 | 9.511
Cn1cc(CN2CCCC23CCN(C(=O)c2cccn2C)CC3)cn1.O=C(O)C(F)(F)F | -11.73
CN1CCN(c2nccc(-c3cncnc3C3CCCCC3)n2)CC1 | 58.46
Cn1ncc2ccc(C3CCCN(Cc4ccsc4)C3)nc21 (configuration not stated) | 178.8
Cc1nn(C)c(C)c1NC(=O)CNC(c1ccc(F)cc1)C1CCC1 (configuration not stated) | 19.96
CN(C)CC1(O)CCN(C(=O)Cc2ccc3c(c2)CCC3)C1 (configuration not stated) | 113.1
